Measurements: PubChem BioAssay (NCATS)
Records with an inconclusive call do not appear. Activity calls are given as the source filed them. Calls follow the shape of the dose curve; as a rule, active = well fitted cell-killing curve with a large enough effect; inconclusive = small, poorly fitted or top-dose-only effect, or effect the other way; inactive = flat fitted curve, though single readings scatter.

Tests used:
Experiment in all cases: Primary qHTS to identify gynecologic anti-cancer compounds using libraries of approved drugs and bioactive compounds (AID 1345084); also: nearly all actives have a fitted effect of over 55% in size
C33A = details: Gynecologic cancer cell panel viability, ATPlite luminescence, 48 h; series mostly up to 57.5 µM
How it was run: (§1)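 Cells, 1,000 per well, plated 16 h, then exposed 48 h at 37 C to compounds. Viability by ATPlite luminescence after 15 min at room temperature.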

CAOV3 = details: Gynecologic cancer cell panel viability, ATPlite luminescence, 48 h; series mostly up to 57.5 µM
How it was run: as §1

CASKI = details: Gynecologic cancer cell panel viability, ATPlite luminescence, 48 h; series mostly up to 57.5 µM
How it was run: as §1

Es-2 = details: Gynecologic cancer cell panel viability, ATPlite luminescence, 48 h; series mostly up to 57.5 µM
How it was run: as §1

HeLa = details: Gynecologic cancer cell panel viability, ATPlite luminescence, 48 h; series mostly up to 57.5 µM
How it was run: as §1

Hek293T = details: Gynecologic cancer cell panel viability, ATPlite luminescence, 48 h, control line for the selectivity index; series mostly up to 57.5 µM
How it was run: as §1

JEG-3 = details: Gynecologic cancer cell panel viability, ATPlite luminescence, 48 h; series mostly up to 57.5 µM
How it was run: as §1

OV90 = details: Gynecologic cancer cell panel viability, ATPlite luminescence, 48 h; series mostly up to 57.5 µM
How it was run: as §1

PA-1 = details: Gynecologic cancer cell panel viability, ATPlite luminescence, 48 h; series mostly up to 57.5 µM
How it was run: as §1

SKOV3 = details: Gynecologic cancer cell panel viability, ATPlite luminescence, 48 h; series mostly up to 57.5 µM
How it was run: as §1

Tov-21-G = details: Gynecologic cancer cell panel viability, ATPlite luminescence, 48 h; series mostly up to 57.5 µM
How it was run: as §1

Tov112D = details: Gynecologic cancer cell panel viability, ATPlite luminescence, 48 h; series mostly up to 57.5 µM
How it was run: as §1
% is scaled to controls: 0 for no effect and ±100 for the full control effect.

CC1(O)CC(O)C2(O)C=COC(O[C@@H]3O[C@H](CO)[C@@H](O)[C@H](O)[C@H]3O)C12 (stereo partly specified)
inactive: Potency (C33A) | Potency (CAOV3) | Potency (CASKI) | Potency (Es-2) | Potency (HeLa) | Potency (Hek293T) | Potency (JEG-3) | Potency (OV90) | Potency (PA-1) | Potency (SKOV3) | Potency (Tov-21-G) | Potency (Tov112D)

COCCOc1ccc(N2CCN(CCn3ncc4c3nc(N)n3nc(-c5ccco5)nc43)CC2)cc1
inactive: Potency (C33A) | Potency (CAOV3) | Potency (CASKI) | Potency (Es-2) | Potency (HeLa) | Potency (Hek293T) | Potency (JEG-3) | Potency (OV90) | Potency (PA-1) | Potency (SKOV3) | Potency (Tov-21-G) | Potency (Tov112D)

CC(=O)O[C@@H]1C[C@@H](OC(C)=O)C(C)(C)/C=C/[C@H](C)[C@H](OC(C)=O)[C@@]2(O)C[C@H](C)[C@H](OC(=O)c3ccccc3)[C@@H]2/C=C/1C
inactive: Potency (C33A) | Potency (CAOV3) | Potency (CASKI) | Potency (Es-2) | Potency (HeLa) | Potency (Hek293T) | Potency (JEG-3) | Potency (OV90) | Potency (PA-1) | Potency (SKOV3) | Potency (Tov-21-G) | Potency (Tov112D)

COC(=O)C1=COC(OC2OC(CO)C(O)C(O)C2O)C2C1C=CC2(O)CO (stereo unspecified)
inactive: Potency (C33A) | Potency (CAOV3) | Potency (CASKI) | Potency (Es-2) | Potency (HeLa) | Potency (Hek293T) | Potency (JEG-3) | Potency (OV90) | Potency (PA-1) | Potency (SKOV3) | Potency (Tov-21-G) | Potency (Tov112D)

Oc1ccc2nc(CN3CCC(Cc4ccccc4F)CC3)[nH]c2c1
inactive: Potency (C33A) | Potency (CAOV3) | Potency (CASKI) | Potency (Es-2) | Potency (HeLa) | Potency (Hek293T) | Potency (JEG-3) | Potency (OV90) | Potency (PA-1) | Potency (SKOV3) | Potency (Tov-21-G) | Potency (Tov112D)

Nc1ncnc2c1ncn2CCNCCCCCO
inactive: Potency (C33A) | Potency (CAOV3) | Potency (CASKI) | Potency (Es-2) | Potency (HeLa) | Potency (Hek293T) | Potency (JEG-3) | Potency (OV90) | Potency (PA-1) | Potency (SKOV3) | Potency (Tov-21-G) | Potency (Tov112D)

C[C@@H](O)[C@H](NC(=O)c1ccc(C#Cc2ccc(CN3CCOCC3)cc2)cc1)C(=O)NO
inactive: Potency (C33A) | Potency (CAOV3) | Potency (CASKI) | Potency (Es-2) | Potency (HeLa) | Potency (Hek293T) | Potency (JEG-3) | Potency (OV90) | Potency (PA-1) | Potency (SKOV3) | Potency (Tov-21-G) | Potency (Tov112D)

O=C(O)Cc1ccc2oc(-c3ccc(NC(=O)/C=C/c4ccc(Br)cc4)c(F)c3)nc2c1
inactive: Potency (C33A) | Potency (CAOV3) | Potency (CASKI) | Potency (Es-2) | Potency (HeLa) | Potency (Hek293T) | Potency (JEG-3) | Potency (OV90) | Potency (PA-1) | Potency (SKOV3) | Potency (Tov-21-G) | Potency (Tov112D)

C/C=C(\C)C(=O)O[C@@H]1CC2[C@@H](CC=C3C[C@@H](O[C@H]4C[C@H](OC)[C@H](O[C@H]5C[C@H](OC)[C@H](O[C@@H]6O[C@H](C)[C@@H](O[C@H]7C[C@H](OC)[C@H](O[C@@H]8O[C@H](CO)[C@@H](O)[C@H](O)[C@H]8O)[C@@H](C)O7)[C@H](OC)[C@H]6O)[C@@H](C)O5)[C@@H](C)O4)CC[C@@]32C)[C@@]2(O)CC[C@H](C(C)=O)[C@@]12C (stereo partly specified)
inactive: activity change, negative = cytotoxicity (C33A) 1.36% [at 6.55 µM] | activity change, negative = cytotoxicity (CAOV3) 9.95% [at 6.55 µM] | activity change, negative = cytotoxicity (CASKI) 2.06% [at 6.55 µM] | activity change, negative = cytotoxicity (Es-2) -1.14% [at 6.55 µM] | activity change, negative = cytotoxicity (HeLa) -0.318% [at 6.55 µM] | activity change, negative = cytotoxicity (Hek293T) -2.04% [at 6.55 µM] | activity change, negative = cytotoxicity (JEG-3) -4.6% [at 6.55 µM] | activity change, negative = cytotoxicity (OV90) -1.27% [at 6.55 µM] | activity change, negative = cytotoxicity (PA-1) -4.92% [at 6.55 µM] | activity change, negative = cytotoxicity (SKOV3) -3.56% [at 6.55 µM] | activity change, negative = cytotoxicity (Tov-21-G) -5.17% [at 6.55 µM] | activity change, negative = cytotoxicity (Tov112D) 5.73% [at 6.55 µM]

COC(=O)C1=CO[C@@H](O[C@@H]2O[C@H](CO)[C@@H](O)[C@H](O)[C@H]2O)[C@H]2[C@@H]1C=C[C@@]21C=C([C@H](C)O)C(=O)O1
inactive: Potency (C33A) | Potency (CAOV3) | Potency (CASKI) | Potency (Es-2) | Potency (HeLa) | Potency (Hek293T) | Potency (JEG-3) | Potency (OV90) | Potency (PA-1) | Potency (SKOV3) | Potency (Tov-21-G) | Potency (Tov112D)

N#Cc1ccc2[nH]cc(CCCCN3CCN(c4ccc5oc(C(N)=O)cc5c4)CC3)c2c1
inactive: Potency (C33A) | Potency (CAOV3) | Potency (CASKI) | Potency (Es-2) | Potency (HeLa) | Potency (Hek293T) | Potency (JEG-3) | Potency (OV90) | Potency (PA-1) | Potency (SKOV3) | Potency (Tov-21-G) | Potency (Tov112D)

COc1cc2c(cc1OC)CC(=O)N(CCCNC[C@H]1Cc3cc(OC)c(OC)cc31)CC2
inactive: Potency (C33A) | Potency (CAOV3) | Potency (CASKI) | Potency (Es-2) | Potency (HeLa) | Potency (Hek293T) | Potency (JEG-3) | Potency (OV90) | Potency (PA-1) | Potency (SKOV3) | Potency (Tov-21-G) | Potency (Tov112D)

O=C(O)c1ccc(OC2OC(CO)C(O)C(O)C2O)cc1 (stereo unspecified)
inactive: Potency (C33A) | Potency (CAOV3) | Potency (CASKI) | Potency (Es-2) | Potency (HeLa) | Potency (Hek293T) | Potency (JEG-3) | Potency (OV90) | Potency (PA-1) | Potency (SKOV3) | Potency (Tov-21-G) | Potency (Tov112D)
